Results on 90 sequences are retold here after the supplement of paper PMC11417369.

In all, about 25,000 sequences were measured (“ln(normalized median fluorescence intensity)”: median about 9.3, highest 2% from about 10 on). This excerpt belongs to a sample that is enriched for the highest values.

For the test, the system named is PF3D7_0420300 AP2 domain 1 (GST-tagged). Kind of test: gcPBM binding intensity (ln(normalized median fluorescence intensity)); higher = stronger DNA binding. The method, boiled down:
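The binding buffer was 1× PBS containing 1% milk, 0.2 mg/ml BSA, 0.5% salmon testes DNA and 0.03% Triton X-100. In it, GST-tagged P. falciparum DNA-binding domains expressed in E. coli were applied for 1 h to an Agilent 4 × 180k array of primer-extended double-stranded 36-bp intergenic genomic probes plus negative controls. Binding intensity, read with Alexa488 anti-GST antibody and a 488 nm scan, is the highest Masliner-normalised natural-log median intensity across replicate spots of either probe orientation.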
Consider “AAATTATAAATACCTACACACTTATCAAAATAAATT [CACACA_site5280]”, for which the “gcPBM binding intensity (ln)” value stood at 9.56.
The figure for “AGTTAATGAATAGGCACACATATATCTGTATAAATA [CACACA_site4448]” is 9.47; for “TTTAAAAAAATTCATGCACACGAAATAAAAAGCACC [CACACA_site8214]” it is 9.71; for “ATTGCATATAATGGCACACATAAATCCATAATATAT [CACACA_site297]” it is 9.29.
For “TTTTTTTTAATATTTTACATTGTCTGTTAACAAATA [CACACA_negctrl_site599]” the value was 9.14.
The figure for TTTTTTTTTCAAGAGGTGCGTGTATTTTAACAAAAA is 9.03.
For the sequence “CACAATGGTTTATATACACACTGTTGCAAATTCTTC [CACACA_site5659]”, the “gcPBM binding intensity (ln)” value came to 9.45.
The figure for “TTTTCTTTCTTGTTTCGTATATTATAAAAAAAAAAG [CACACA_negctrl_site854]” is 8.96.
Consider “TATATATATATGTGTATACACACCTGATAAAGGTAT [CACACA_site2653]”, for which the “gcPBM binding intensity (ln)” value was 9.42.
The figure for “TTGTTCTAATATATTGCACACGTAAAAATATAGGTA [CACACA_site8195]” is 9.3; for “GCATATGTTCAGCGTTGTACATAAAAAAAAACATAT [XGTACX_site5974]” it is 9.07; for “GGCAACATTTGAAACACACACACATACAAACAAACA [CACACA_site3307]” it is 9.97.
For “CCATAAAAAGGATACACACACACACCGACATATATA [CACACA_site4653]” the value was 10.2; for “AAAAAACACAGACACACACACATATACATACATACA [CACACA_site2666]”, 10.2.
The figure for “TATAACATAAAACACACACACATACATACACAAAAA [CACACA_site1804]” is 10.1.
Regarding “CAATATAAAAAACACACGCACACAAAAAAAAAAAAA [CACACA_site3521]”, the “gcPBM binding intensity (ln)” value was 9.79.
For the sequence “TATCCATATTTGTTCACACACACACCGATTTATATA [CACACA_site5888]”, the “gcPBM binding intensity (ln)” value is 10.1.
As for “CATATTTGGAAACACACACACATATTTATATATATA [CACACA_site3569]”, the “gcPBM binding intensity (ln)” value turned out to be 9.95.
The figure for “AACAAAAAAACAAACACACACACACGCATATTTATA [CACACA_site7680]” is 10.2; for “TTAAACTTGAAACACACACACACACCCATATAAAAA [CACACA_site758]” it is 10.1.
As for “CATATAAATAAATACACACACACACGCCTTATAATT [CACACA_site7830]”, the “gcPBM binding intensity (ln)” value amounted to 10.2.
For “CTTACCAAAAAACACACACACACAAAATATATAAAT [CACACA_site1870]” the value was 10.3; for “AATATATATAAATATTGTACAAAAATATATATATAT [XGTACX_site2910]”, 9.26; for TATTAATATATAGTAGTGCAATAAAGATATACTGAA, 9.39.
The figure for “AAAATAATAAATAAATGTACATATATATATATATAT [XGTACX_site3078]” is 9.1.
The figure for “TTATTAACCTAAATTAGTACATATAATATAAAAAAT [XGTACX_site8661]” is 9.18.
As for “TGTAGCCTGGAGAAGAGTACATAGTATCTGGTAGCT [XGTACX_site4943]”, the “gcPBM binding intensity (ln)” value turned out to be 9.12.
The figure for “ATAAAAATAAAATGGACACACATATATACATATTTG [CACACA_site3277]” is 9.68.
For “CTAAAATACGGACACACACACACATATATATATATA [CACACA_site6138]” the value was 10.2.
The figure for “TTTATTAATTTATAGTGTACATATTAATAATATATT [XGTACX_site7949]” is 9.09; for “ATAATATATATATTTTGTACACATGAAAAGGAGGAT [XGTACX_site5034]” it is 9.52; for “AAAAAAAAAAAACACACACACAAAATAAACAAACAA [CACACA_site2721]” it is 10.3.
“TATAAATAGAGACACACACACATATAAATAAATATT [CACACA_site7854]”: the “gcPBM binding intensity (ln)” value is 10.1.
The figure for “GTTCATAAATTAAACACACACACACGGCTGGATACC [CACACA_site7545]” is 10.1; for “ATAAAAAGGAAACACACACACACACCCATATATATA [CACACA_site904]” it is 10.2; for “TATAAAATACTGTATCGATGGGGGAGGGCGCAGGGG [TGCATGCA_negctrl_site250]” it is 11.
The figure for “ATATTATATATATACACACACACATGCATGCACATA [CACACA_site7917]” is 10.1; for “TCATAGTATAAACACACACACACACCCATATATATA [CACACA_site8512]” it is 10.3; for “GTCACAAAATAAATTAAACACACAACATCATATATG [CACACA_site8182]” it is 9.65.
Consider “CATACATATATTATTGCACACATATAAAATACCCCC [CACACA_site9292]”, for which the “gcPBM binding intensity (ln)” value was 10.3.
Take “ACGTTTGATACACATAAAGTTTTCCTTTGAATGTAC [CACACA_negctrl_site106]”: the “gcPBM binding intensity (ln)” value was found to be 9.26.
For “AAAAAAAATTAAATAAATAAATATACACATATATAT [GTGCAC_negctrl_site394]” the value was 9.26; for “AAAAAAAAAAAATAATGTACATATGTATTTGAGAAA [XGTACX_site3572]”, 9.23.
For “TGAATATTCATGTGTGTGCGCATGTTGTTAGACCAT [GTGCAC_site9869]” the value was 9.69.
“GTTTGTATGTCCAAATGTACATATGATTTTATGAAA [XGTACX_site6595]”: the “gcPBM binding intensity (ln)” value was found to be 9.2.
The figure for “TAATTTATAACACGCGCACACATATATATATAGTAA [CACACA_site121]” is 9.57; for “TATTTTCTCTTAAAAAGTACTCATATATACATTTAT [XGTACX_site7748]” it is 9.07.
For “AAAGAAGGTAAACACACACACACACCGACAAAAAAA [CACACA_site9255]” the value was 10.3; for “TTTTATGTAATTATTTGTACATATGCCTCTTAAACT [XGTACX_site748]”, 9.19.
“CACAGACACCCATACACACACATACCCATATATATA [CACACA_site5023]”: the “gcPBM binding intensity (ln)” value was found to be 10.
The figure for “CTTTTTAATGAATACACACACACACCGATATATATA [CACACA_site5296]” is 10.1.
The figure for “AAAAAAAACAGACACACACACATACAAAATATATAT [CACACA_site1449]” is 10.2.
For “TTAATACCCAGACACACACACACAAAATAAAATACA [CACACA_site7968]” the value was 10.1; for “CACTAAAATAGACACACACACACACGGATATAAATA [CACACA_site7873]”, 10.3; for “ATAATTAACAAATACACACACACACCCAGACAAAAA [CACACA_site4445]”, 10.2.
Take “CCAACATGCCCACGCACACACAAAAAAAGCATGCAT [CACACA_site4217]”: the “gcPBM binding intensity (ln)” value was 9.58.
For “ATGTGTATAATTAAATGTACATATATATATATATAT [XGTACX_site829]” the value was 9.52; for “AAAAAAATGAAACACACACACACATATATATATATA [CACACA_site1043]”, 9.93; for “CACCCATACAGACATACACACACATATATATTAATA [CACACA_site8077]”, 9.87.
For “TATAATCATAAATACACACACATATATATATATATA [CACACA_site5224]” the value was 9.54.
For “TTCTATATTTTAGCTGATAATATTATGAGCTTCACT [XGTACX_negctrl_site427]” the value was 9.08; for “CGTATGTATATATATATACACACTTCTGTGATACGA [CACACA_site1949]”, 9.33.
Turning to “CATATTAAAAATACATGTACATATATATTTAATATA [XGTACX_site8580]”, the “gcPBM binding intensity (ln)” value was found to be 9.08.
For “AACATACACATATACACACACACATATATACATATA [CACACA_site1093]” the value was 10.2; for “TCTCATAGTAGACACACACACACACGCACATATATA [CACACA_site6916]”, 10.4.
For “TATATTTAATTATTATGTACTTATAATTTTTGAAAG [XGTACX_site8548]” the value was 8.95.
The figure for “AAAAAATATATATTAACACACACACTAATAAAAAAA [CACACA_site8366]” is 10; for “TACAGATATTATTGCACACATATAAAATACCCCCAA [CACACA_site6014]” it is 9.89; for “TTAATGGCAAAATAGGCACACACACCGATACATATA [CACACA_site8263]” it is 9.91.
Consider “TATATATTTATTTATAGTACACTATTTATGAAAACC [XGTACX_site3062]”, for which the “gcPBM binding intensity (ln)” value is 9.1.
The figure for “TATAAAATTTTTAAAAGTACATATTTTACATAATAC [XGTACX_site2193]” is 9.1; for “TATAAAATATAAATAAATAAATAAATATATATATAT [TGCATGCA_negctrl_site448]” it is 9.11.
The figure for “TTACCAAAAACCTCAAGTACAAAAAATCCCTAATAT [XGTACX_site2313]” is 9.37; for “TACCAAAATAGACACACACACAAAATATGTAAATAT [CACACA_site6963]” it is 10.2; for “TAATTTTTGAAACACACACACATATATATATATATA [CACACA_site94]” it is 9.71.
As to “AAAAAATATATATATATATATATGTAATATTTTTTT [XGTACX_negctrl_site439]”, the “gcPBM binding intensity (ln)” value turned out to be 9.07.
For “TATTAAACTGGACACACACACACACCCATATATAAA [CACACA_site4579]” the value was 10.2; for “TGGGAGCACAGACACACACACACACCGATATATATA [CACACA_site8001]”, 10.2.
The figure for “AATATAAGCAAATACACACACACATATATATATATA [CACACA_site3805]” is 10.
For “ACCGTGGGAAGACACACACACACACCCACATATATA [CACACA_site333]” the value was 10.2; for “AATAAAAAAAAAAAAAAAAAAAAAAAGACACTAAAA [CACACA_negctrl_site1075]”, 9.33.
On to “AAACTTGTAAGAAACACACACACACGCATATAAATA [CACACA_site6518]”, for which the “gcPBM binding intensity (ln)” value was determined as 10.
The figure for “ACATATAAAATGTATACACACAAATATTACAGAGAT [CACACA_site4920]” is 9.8; for “AGAAAGAAAGAATACACACACACATATATATATATC [CACACA_site3744]” it is 10.4.
The figure for “CACAAACAAAAACACACACACACACCGACAAAAATG [CACACA_site5362]” is 10.
The figure for “TTTTCCCTTACAGAAAAAAAAAAATTCCTAACCCCG [CACACA_negctrl_site650]” is 9.03; for “TTTATTAATAGACACACACACACACGCAAAATAAAA [CACACA_site6255]” it is 10.2; for “TAATTTTTTTAAAAGCGTACATTTAAAAAAAAATAT [XGTACX_site2736]” it is 8.76.
As to “AAAAATATAATATAATGTACACATAAACAAAAAAAA [XGTACX_site3658]”, the “gcPBM binding intensity (ln)” value was determined as 9.58.
The figure for “TTAAAATGTTGTAACGTGCACATTTTGTGGAAATCA [GTGCAC_site9559]” is 9.07.
